Source: paper PMC4336329 (PLoS ONE, 2015)
Out of some 310,000 compounds screened, about 14,000 (4.5%) showed an effect of 50% or more. Effects have a minus sign here. Shown is part of a subset that was picked to be rich in strong results.

target: human ether-à-go-go-related gene (hERG) potassium channel (human, UniProt Q12809); assay: primary screen, population patch clamp on CHO cells stably expressing hERG; higher = less effect of the substance
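Further: peak tail current of the secondary pulse compared with the same well before compound.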

Sequence of human ether-à-go-go-related gene (hERG) potassium channel (Q12809 whole entry, looked up): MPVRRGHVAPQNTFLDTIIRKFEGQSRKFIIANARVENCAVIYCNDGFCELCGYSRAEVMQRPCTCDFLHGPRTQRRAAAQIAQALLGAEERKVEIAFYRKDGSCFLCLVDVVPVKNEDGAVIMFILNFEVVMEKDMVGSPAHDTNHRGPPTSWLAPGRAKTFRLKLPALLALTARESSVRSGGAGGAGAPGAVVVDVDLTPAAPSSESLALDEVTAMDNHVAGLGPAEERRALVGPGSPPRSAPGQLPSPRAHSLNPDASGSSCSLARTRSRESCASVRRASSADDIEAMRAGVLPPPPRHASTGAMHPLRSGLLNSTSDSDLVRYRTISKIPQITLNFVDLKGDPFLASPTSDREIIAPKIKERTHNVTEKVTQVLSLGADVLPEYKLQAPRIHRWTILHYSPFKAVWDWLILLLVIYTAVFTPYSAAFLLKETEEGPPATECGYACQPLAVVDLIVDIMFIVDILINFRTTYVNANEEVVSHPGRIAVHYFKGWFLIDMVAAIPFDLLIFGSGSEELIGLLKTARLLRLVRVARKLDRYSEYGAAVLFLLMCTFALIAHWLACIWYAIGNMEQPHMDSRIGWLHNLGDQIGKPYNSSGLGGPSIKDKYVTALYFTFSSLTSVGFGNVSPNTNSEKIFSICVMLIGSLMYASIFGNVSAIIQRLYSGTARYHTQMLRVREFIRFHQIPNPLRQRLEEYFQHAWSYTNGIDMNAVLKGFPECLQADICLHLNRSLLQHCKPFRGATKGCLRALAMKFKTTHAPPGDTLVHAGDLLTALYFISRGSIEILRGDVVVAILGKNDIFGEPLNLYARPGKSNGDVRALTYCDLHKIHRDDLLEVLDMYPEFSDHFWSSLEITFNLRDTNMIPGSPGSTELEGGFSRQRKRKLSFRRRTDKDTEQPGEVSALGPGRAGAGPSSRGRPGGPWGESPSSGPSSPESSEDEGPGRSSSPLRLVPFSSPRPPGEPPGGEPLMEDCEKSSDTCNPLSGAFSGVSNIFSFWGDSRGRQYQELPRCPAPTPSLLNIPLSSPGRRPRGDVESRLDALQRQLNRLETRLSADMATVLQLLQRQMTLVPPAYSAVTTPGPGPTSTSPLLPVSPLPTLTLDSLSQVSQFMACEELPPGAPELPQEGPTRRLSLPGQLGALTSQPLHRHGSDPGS

| Compound | hERG current change (%, negative = inhibition) at 10uM |
| --- | --- |
| COc1ccccc1CCNC(=O)CNC(=O)Cc1cccc2ccccc12 | -1.6% |
| CC(C)c1ccc(/C=C(\NC(=O)c2ccccc2)C(=O)NCCCn2ccnc2)cc1 | -78.2% |
| O=C1C2C3C=CC(C4CC34)C2C(=O)N1CCc1ccccc1 (stereo not drawn) | 3.23% |
| COC(=O)c1cccc(Nc2cc(C)nc(-c3ccccc3O)n2)c1 | 10.2% |
| Cc1cccc(Nc2ncnc(N)c2[N+](=O)[O-])n1 | 17.8% |
| O=C(Nc1ccccc1C(=O)O)c1cc(S(=O)(=O)N2CCCCC2)cs1 | 10.1% |
| O.O=C(NCc1nc2ccccc2[nH]1)c1ccc(Cl)c(S(=O)(=O)N2CCCC2)c1 | -14.3% |
| CS(=O)(=O)Nc1ccc(C2=NN(S(C)(=O)=O)C(c3ccccc3)C2)cc1 (stereo not drawn) | -73.6% |
| Cc1cc(C(=O)Nc2ccc3c(c2)CCC3)c2ccccc2n1 | 10.8% |
| COC(=O)C1=C(C)N(c2ccc(C)c(C)c2)/C(=C/c2cccs2)C1=O | -17.7% |
| Cc1nc2cc(C(F)(F)F)ccc2n1C1CCN(Cc2nnnn2Cc2cccs2)CC1 | -36.6% |
| CCN(CC)C(=O)Cn1cnc2sc(C(=O)Nc3cc(OC)c(OC)c(OC)c3)c(C)c2c1=O | 14.5% |
| Cc1ccc(C(=O)N/C(=C\c2cn(S(=O)(=O)N(C)C)c3ccccc23)C(=O)NCCCN2CCOCC2)cc1 | -18.7% |
| CC(Sc1nnc(N)s1)C(=O)NCc1ccc2c(c1)OCO2 (stereo not drawn) | 0.709% |
| CCN1C(=O)C(CC(=O)Nc2ccc(OC)cc2)N(CCc2ccccc2)C1=S (stereo not drawn) | -1.28% |
| O=C(CN1C(=O)COc2ccc(S(=O)(=O)N3CCOCC3)cc21)NCc1ccccn1 | -1.38% |
| O=C1COc2ccc(C(=O)CSc3ccccc3C(=O)O)cc2N1 | 12.1% |
| CN(C)c1ccc(C(=S)N2CCN(c3ccc([N+](=O)[O-])cc3)CC2)cc1 | -18.7% |
| CCS(=O)(=O)c1nc(S(=O)(=O)c2ccc(Cl)cc2)c(N2CCC3(CC2)OCCO3)s1 | -51.5% |
| Cc1cccc(C(=O)NNC(=O)CCC(=O)Nc2cccc(Cl)c2C)c1 | 9.03% |
| CC(=NCC1CCCO1)C1=C(O)CC(C)(C)CC1=O (stereo not drawn) | -5.04% |
| O=C(C[N+]1(CC#Cc2ccccc2)CCOCC1)c1ccccc1.[Br-] | 35.8% |
| O=[N+]([O-])c1cccc(S(=O)(=O)c2ccc(NCCO)c([N+](=O)[O-])c2)c1 | -51% |
| O=C(Cc1c[nH]c2ccccc12)NCc1ccc2c(c1)OCO2 | 19.4% |
